Data taken from PubChem BioAssay (NCATS).
Results filed as inconclusive are left out. Activity calls are given as the source filed them. Calls come from the whole dose curve; as a rule, active = well fitted curve in the direction sought with a large enough effect; inconclusive = small, poorly fitted or top-dose-only effect, or another doubt; inactive = no such curve, though single readings can be large; an effect the other way counts as inactive or inconclusive.

Legend:
[1] = NS1 protein of Zika virus - qHTS assay to identify small molecule inhibitors in human HEK 293 cells (AID 1347053); note: series mostly up to about 46 µM; nearly all actives have a fitted effect of over 55% in size
Method in brief: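 HEK 293 cells, seeded 20 h at 37 C, were pretreated with compound 1 h, then infected with ZIKV MR766 (MOI = 0.5) for 24 h. NS1 was read by TR-FRET with two anti-NS1 antibodies, normalized to uninfected and infected wells.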

[2] = qHTS of pediatric cancer cell lines to identify multiple opportunities for drug repurposing: Primary screen for TC32 cells (AID 1347089); note: nearly all actives have a fitted effect of over 60% in size
Method in brief: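 Luminescent CellTiter-Glo read-out of metabolically active TC32 cells after 48 h compound exposure. Primary: MIPE 11-point, 0.78 nM–46 µM; NPC 8-point, 0.59 nM–46 µM. Confirmatory: 11-point dilutions.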

[3] = qHTS of pediatric cancer cell lines to identify multiple opportunities for drug repurposing: Primary screen for DAOY cells (AID 1347090); note: series mostly up to about 46 µM; nearly all actives have a fitted effect of over 55% in size
Method in brief: (§1)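 Eight- or eleven-point concentration series, 48 h treatment at 37 degrees C in growth media; readout CellTiter-Glo luminescence. Potency and efficacy were taken from the concentration-response curves.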

[4] = qHTS of pediatric cancer cell lines to identify multiple opportunities for drug repurposing: Primary screen for SJ-GBM2 cells (AID 1347091)
Method in brief: as §1

[5] = qHTS of pediatric cancer cell lines to identify multiple opportunities for drug repurposing: Primary screen for A673 cells (AID 1347092); note: nearly all actives have a fitted effect of over 45% in size
Method in brief: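 A673 cells (500-1,000 cells/well in growth media) were pre-incubated 5 h at 37 degrees C, then exposed to compounds for 48 h. Viability was read as CellTiter-Glo luminescence; concentration-response curves came directly from the primary screen.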

[6] = qHTS of pediatric cancer cell lines to identify multiple opportunities for drug repurposing: Primary screen for SK-N-MC cells (AID 1347093); note: series mostly up to about 46 µM
Method in brief: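 Metabolically active cells were quantified by ATP-dependent luminescence (CellTiter-Glo, 15 min at room temperature) following 48 h treatment. Cells had been plated at 500-1,000 per well and settled for 5 h beforehand.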

[7] = qHTS of pediatric cancer cell lines to identify multiple opportunities for drug repurposing: Primary screen for BT-37 cells (AID 1347094); note: series mostly up to about 57 µM
Method in brief: (§2)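 CRCs from 8- or 11-point titrations (lowest final 0.59 nM NPC, 0.78 nM MIPE). Cell viability: CellTiter-Glo after 48 h incubation, 15 min room-temperature development, luminescence imaging.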

[8] = qHTS of pediatric cancer cell lines to identify multiple opportunities for drug repurposing: Primary screen for NB-EBc1 cells (AID 1347095)
Method in brief: as §2

[9] = qHTS of pediatric cancer cell lines to identify multiple opportunities for drug repurposing: Primary screen for U-2 OS cells (AID 1347096); note: nearly all actives have a fitted effect of over 50% in size
Method in brief: (§3)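 Cells (500-1,000/well) in growth media were settled 5 h at 37 degrees C, then given compounds for 48 h. Viability was read as CellTiter-Glo luminescence. Primary runs used MIPE at 11 points (0.78 nM-46 µM) and NPC at 8 points (0.59 nM-46 µM); follow-ups used 11 points.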

[10] = qHTS of pediatric cancer cell lines to identify multiple opportunities for drug repurposing: Primary screen for Saos-2 cells (AID 1347097); note: nearly all actives have a fitted effect of over 40% in size
Method in brief: as §2

[11] = qHTS of pediatric cancer cell lines to identify multiple opportunities for drug repurposing: Primary screen for SK-N-SH cells (AID 1347098);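 note: DMSO served as neutral control and bortezomib at 2.3 µM as positive control; nearly all actives have a fitted effect of over 65% in size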
Method in brief: (§4)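 Cells (500-1,000/well) rested 5 h, then received compounds for 48 h; metabolically active cells were measured by CellTiter-Glo luminescence. Final concentrations spanned up to 46 µM (MIPE, 11-point) or 0.59 nM-46 µM (NPC, 8-point) in primary screens, 11-point in follow-ups.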

[12] = qHTS of pediatric cancer cell lines to identify multiple opportunities for drug repurposing: Primary screen for LAN-5 cells (AID 1347100)
Method in brief: as §3

[13] = qHTS of pediatric cancer cell lines to identify multiple opportunities for drug repurposing: Primary screen for BT-12 cells (AID 1347101); note: nearly all actives have a fitted effect of over 25% in size
Method in brief: as §4

[14] = qHTS of pediatric cancer cell lines to identify multiple opportunities for drug repurposing: Primary screen for Rh18 cells (AID 1347102); note: nearly all actives have a fitted effect of over 65% in size
Method in brief: as §3

[15] = qHTS of pediatric cancer cell lines to identify multiple opportunities for drug repurposing: Primary screen for OHS-50 cells (AID 1347103); note: nearly all actives have a fitted effect of over 40% in size
Method in brief: as §4

[16] = qHTS of pediatric cancer cell lines to identify multiple opportunities for drug repurposing: Primary screen for RD cells (AID 1347104); note: nearly all actives have a fitted effect of over 55% in size
Method in brief: as §2

[17] = qHTS of pediatric cancer cell lines to identify multiple opportunities for drug repurposing: Primary screen for MG 63 (6-TG R) cells (AID 1347105); note: nearly all actives have a fitted effect of over 50% in size
Method in brief: as §2

[18] = qHTS of pediatric cancer cell lines to identify multiple opportunities for drug repurposing: Primary screen for control Hh wild type fibroblast cells (AID 1347106);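 note: series mostly up to about 46 µM; a drop in luminescence marks cytotoxicity and a rise apparent proliferation; nearly all actives have a fitted effect of over 55% in size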
Method in brief: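 Viability after 48 h compound treatment at 37C, 500-1,000 cells/well, read as ATP luminescence with CellTiter-Glo. Primary screens used 11-point (MIPE, 0.78 nM-46 µM) or 8-point (NPC, 0.59 nM-46 µM) final concentrations; follow-up screens used 11-point dilutions.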

[19] = qHTS of pediatric cancer cell lines to identify multiple opportunities for drug repurposing: Primary screen for Rh30 cells (AID 1347107); note: series mostly up to about 46 µM; nearly all actives have a fitted effect of over 75% in size
Method in brief: as §3

[20] = qHTS of pediatric cancer cell lines to identify multiple opportunities for drug repurposing: Primary screen for NB1643 cells (AID 1347099); note: nearly all actives have a fitted effect of over 50% in size
Method in brief: as §2

Measured: Potency

CC(C)NC[C@@H](O)COc1ccc(CC(N)=O)cc1
not listed: [20]
inactive: all other assays above

NC(=O)NS(=O)(=O)c1ccc(N)cc1
not listed: [13] | [15] | [17] | [20]
inactive: all other assays above

CC[N+](CC)(CC(=O)Nc1c(C)cccc1C)Cc1ccccc1
not listed: [13] | [14] | [20]
inactive: all other assays above

CN1C[C@@H]2C[C@H]1CN2c1cc2c(cc1F)c(=O)c(C(=O)O)cn2C1CC1
not listed: [13] | [14] | [17]
inactive: all other assays above

CCN(CC)C(=O)c1cccc(C)c1
not listed: [13] | [17]
inactive: all other assays above

O=C(CN1CCNCC1)NC1CCCCC1
not listed: [13]
inactive: all other assays above

CC(=O)OC[C@H]1O[C@@](COC(C)=O)(O[C@H]2O[C@H](COC(C)=O)[C@@H](OC(C)=O)[C@H](OC(C)=O)[C@H]2OC(C)=O)[C@@H](OC(C)=O)[C@@H]1OC(C)=O
not listed: [15] | [17]
inactive: all other assays above

Cc1c(C(=O)NCCO)[n+](=O)c2ccccc2n1[O-]
not listed: [15]
inactive: all other assays above

O=C1c2ccccc2S(=O)(=O)N1CCCCN1CCN(c2ncccn2)CC1
not listed: [15] | [17] | [20]
inactive: all other assays above

CC[N+](C)(CC)CCOC(=O)C1c2ccccc2Oc2ccccc21
not listed: [13] | [14] | [20]
inactive: all other assays above

NS(=O)(=O)c1cc(C2(O)NC(=O)c3ccccc32)ccc1Cl (configuration not stated)
not listed: [14]
inactive: all other assays above

NS(=O)(=O)c1cc(-c2nn[nH]n2)c(NCc2cccs2)cc1Cl
not listed: [14] | [15]
inactive: all other assays above

O=C(O)[C@@H]1[C@H]2C[C@H]3c4[nH]c5ccccc5c4CCN3C[C@@H]2CC[C@@H]1O
not listed: [12] | [15] | [17]
inactive: all other assays above

CCN(CC)CCOC(=O)C(c1ccccc1)c1ccccc1
not listed: [13] | [14] | [20]
inactive: all other assays above

COc1ccc2cc(CCC(C)=O)ccc2c1
not listed: [15]
inactive: all other assays above

Cc1cc(O)cc(C)c1Cl
not listed: [15] | [20]
inactive: all other assays above

NNC(=O)CP(=O)(c1ccccc1)c1ccccc1
not listed: [20]
inactive: all other assays above

O=C(Cn1ccnc1[N+](=O)[O-])NCc1ccccc1
not listed: [14] | [15] | [17]
inactive: all other assays above

Nc1ccc(S(=O)(=O)c2ccc(N)cc2)cc1
not listed: [13]
inactive: all other assays above

O=C(O)c1ccc(OCCCOc2ccc(C(=O)O)cc2)cc1
not listed: [13] | [14]
inactive: all other assays above

NC(=O)CC[C@@H](N)C(=O)O
not listed: [8] | [15] | [17]
inactive: all other assays above

C=CCNC(N)=S
not listed: [8] | [13]
inactive: all other assays above

COc1cc(O)cc(O)c1
not listed: [11]
inactive: all other assays above

CC(CN(C)C)C(C)(O)Cc1ccc(Cl)cc1 (configuration not stated)
not listed: [8] | [15] | [20]
inactive: all other assays above

O=C1CC[C@@H](C(=O)O)N1
not listed: [10]
inactive: all other assays above

CC(=O)Nc1ccccc1
not listed: [8] | [15]
inactive: all other assays above

O=C(O)c1ccccc1OP(=O)(O)O
not listed: [8] | [20]
inactive: all other assays above

OCC(O)CS (configuration not stated)
not listed: [8] | [14] | [20]
inactive: all other assays above

OCc1ccc(Cl)cc1Cl
not listed: [10] | [11] | [13] | [17]
inactive: all other assays above

CCN[C@H]1CN(CCCOC)S(=O)(=O)c2sc(S(N)(=O)=O)cc21
not listed: [8]
inactive: all other assays above

O=C(c1ccccc1)C(O)c1ccccc1 (configuration not stated)
not listed: [10]
inactive: all other assays above

Nc1ccc(C(=O)Oc2ccccc2)c(O)c1
not listed: [10] | [11] | [15]
inactive: all other assays above
